# Most compounds without a hit are left out; they make up all but 2.1% or so of the library.
# uPA generation: inhibitors of cell surface uPA generation; Potency, µM (doses to about 38.3 µM), without a hit: at the top dose activity change, negative = inhibition, most hits filed as inhibitors; actives 0.31% (n = 330,000); cell surface uPA generation assay, qHTS; active = well fitted inhibition curve with a large enough effect; inconclusive = small, poorly fitted or top-dose-only effect; inactive = no such curve, though single readings can be large or run the other way; tested in mouse RAW 264.7 cells; note: potency is the fitted concentration of half-maximal effect; % is set by controls: 0 for no effect and ±100 for the full control effect; nearly all actives have a fitted effect of over 55% in size
# ClpP mod: qHTS Assay for Activators of ClpP | purified B. subtilis ClpP, FRET peptide cleavage, 20 min | actives 1.9% (n = 340,000) | AID 651965, 2013 | Potency, µM (series often up to 57.5 µM), for the others: at the top dose activity change, negative = active; active = well fitted falling curve with a large enough effect; inconclusive = small, poorly fitted or top-dose-only effect; inactive = no such curve, though single readings can be large or run the other way; note: potency is the fitted concentration of half-maximal effect; the source files actives as falling curves though it sought activators and does not explain the sign; nearly all actives have a fitted effect of over 65% in size
# Target sequence (P80244 whole entry, looked up): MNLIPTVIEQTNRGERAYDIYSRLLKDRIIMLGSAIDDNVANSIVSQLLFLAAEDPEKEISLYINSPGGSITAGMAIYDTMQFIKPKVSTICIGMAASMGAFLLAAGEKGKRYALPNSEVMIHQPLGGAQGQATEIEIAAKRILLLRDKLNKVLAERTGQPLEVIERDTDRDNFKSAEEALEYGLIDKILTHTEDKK
#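 Purified B. subtilis ClpP, 10 microg/mL final in Tris/HCl pH8 with KCl, BSA, glycerol and Tween-20, cleaved an Abz/nitrotyrosine-quenched decapeptide. Fluorescence (ex 320, em 430) was read at 0 and 20 min at room temperature. Delta was normalized to 5.8 microM ADEP and DMSO/no-enzyme controls.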
# Giardia kill: kills Giardia lamblia. Giardia lamblia trophozoite viability. activity change, % at 7.66 µM, hits read low. actives 0.15% (n = 340,000). AID 540267; in the data active = activity change below about -80%; inconclusive = between about -30% and that limit;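 note: parasites exposed to compound for two days anaerobically before the ATP read; % is set by controls: 0 for no effect and ±100 for the full control effect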
#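 Luminescence from cellular ATP indicates surviving trophozoites (100 cells/well) following 48 hrs anaerobic compound treatment at 37 deg C; signal develops 15-30 min at room temperature.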
# Mito fusion yeast: blocks mitochondrial division or promotes mitochondrial fusion; S. cerevisiae fusion-defective mutant growth rescue, CellTiterGlo 48 h; AID 485298; actives 0.23% (n = 320,000); Potency, µM (highest dose often 46.1 µM), for the others: at the highest dose growth rescue (activation), most hits filed as activators; note: potency is the fitted concentration of half-maximal effect; % of control where 0% means no effect; nearly all actives have a fitted effect of over 45% in size
#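 Yeast fusion mutant, YPEG (non-fermentable carbon), compound, 48 h at 37C non-permissive; CellTiterGlo added, 10 min RT, luminescence read. Rescued growth = division inhibition.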
# B2AR arrestin: recruits beta-arrestin to the human beta2-adrenergic receptor; P07550; beta-arrestin recruitment to beta2AR, cell-based reporter; Potency, µM (highest dose often 46.1 µM), inactives show at the top dose activation, actives largely listed as activators; actives 0.02% (n = 330,000);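 note: potency is the fitted concentration of half-maximal effect; 0% = DMSO controls and full agonism = EC100 isoproterenol or metaproterenol; nearly all actives have a fitted effect of over 65% in size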
# Target sequence (P07550 whole entry, looked up): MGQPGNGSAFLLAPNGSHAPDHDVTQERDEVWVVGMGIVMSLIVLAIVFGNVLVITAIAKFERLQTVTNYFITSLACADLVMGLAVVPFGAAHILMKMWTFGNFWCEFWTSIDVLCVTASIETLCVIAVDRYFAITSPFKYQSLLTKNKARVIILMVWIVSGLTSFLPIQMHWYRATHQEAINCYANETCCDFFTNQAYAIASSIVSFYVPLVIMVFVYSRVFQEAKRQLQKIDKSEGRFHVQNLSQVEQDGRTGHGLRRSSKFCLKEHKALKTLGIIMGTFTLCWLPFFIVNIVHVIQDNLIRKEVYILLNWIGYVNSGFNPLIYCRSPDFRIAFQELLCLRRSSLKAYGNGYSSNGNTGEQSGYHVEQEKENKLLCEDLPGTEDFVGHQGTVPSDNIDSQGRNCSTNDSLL
# p53 reactivator: mutant p53 re-activation in reporter cells; actives 0.063% (n = 320,000); Potency, µM (doses to about 92.2 µM), for the others: at the top dose activity change, positive = activation, hits mostly activators; H1299 p53-A138V BP100-luciferase reporter, luminescence, 24 h; AID 504706; note: potency is the fitted concentration of half-maximal effect; % of control where 0% means no effect; nearly all actives have a fitted effect of over 45% in size
#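 H1299 (p53-null), stable ts p53-A138V + BP100-Luc; 1000 cells/well, Opti-MEM/10% FBS; cpd 4 pt, 1:5; 24 h, 37 deg C, 5% CO2; detection reagent 10 min RT; luminescence.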
# Active calls of the source: *; ? = inconclusive; · = no result given; ! = a repeat was not active. Unless noted, calls come from the whole dose curve; as a rule, active = well fitted curve in the direction sought with a large enough effect; inconclusive = small, poorly fitted or top-dose-only effect, or another doubt; inactive = no such curve, though single readings can be large; an effect the other way counts as inactive or inconclusive.
SMILES,uPA generation,ClpP mod,Giardia kill,Mito fusion yeast,B2AR arrestin,p53 reactivator
CCOC(=O)[C@]12CCCC=C1N(Cc1ccc3c(c1)OCO3)C(=O)[C@H](CC(=O)N1CCCCC1)C2,·,-1.2%,·,·,·,·
CCc1ccc(-n2nc3cc(C)c(NC(=O)c4cc(Cl)ccc4OC)cc3n2)cc1,·,-21.7%,·,·,·,·
COc1ccc(S(=O)(=O)Nc2cccc(S(=O)(=O)N3CCCCCC3)c2)cc1,4.9%,2.0%,15.9,5.7%,-0.4%,-0.3%
CN1CCN(CCOc2ccc(Cc3ccccc3)cc2)CC1,-5.5%,·,10.3,-6.0%,0.6%,·
COc1ccc(OC)c(NC(=O)C2CCN(S(=O)(=O)c3ccc4c(c3)CCCC(=O)N4)CC2)c1,·,-0.1%,·,·,·,·
CCOC(=O)c1cc2c(=O)n3ccccc3nc2n(C(C)C)c1=NC(=O)c1c(-c2ccccc2Cl)noc1C,2.3%,·,4.9,3.9%,-0.3%,-2.9%
CC(C)(C)C(=O)N1CCN(c2ccc(NC(=O)c3ccc([N+](=O)[O-])o3)cc2)CC1,-11.1%,·,-81.1*,-25.7%,0.2%,-9.7%
O=c1c(S(=O)(=O)c2ccccc2)cn(Cc2ccc(F)cc2)c2cc(N3CCCC3)c(F)cc12,·,-27.5%,·,·,·,·
Cc1ccc([N+](=O)[O-])c2cccnc12,3.0%,0.2%,4.9,1.9%,-0.1%,3.5%
Cc1cccc(S(=O)(=O)N2CCN(c3nc(-c4cccs4)nc4ccccc34)CC2)c1,·,-8.2%,-5.6,·,·,·
COc1cc2c(cc1OC)CN(C(=O)c1sccc1C)CC2,-2.1%,28.2µM*,11.9,-2.0%,-0.6%,-1.5%
Cc1ccc2[nH]c(=O)c(C(c3nnnn3CC3CCCO3)N3CCc4ccccc4C3)cc2c1 (configuration not stated),·,-19.3%,10.2,0.0%,0.1%,-0.8%
O=S(=O)(c1ccccc1F)N1CCC(Oc2ccc(-n3cnnn3)cc2)CC1,?,-2.7%,-0.2,10µM*,0.4%,-8.7%
COc1ccc(CNC(=O)c2ccc3c(c2)nc2n3CCC(C)C2)c(OC)c1 (configuration not stated),·,-3.6%,·,·,·,·
CCOC(=O)c1c(C)[nH]c(C)c1S(=O)(=O)N(C)CC(=O)N1CCN(c2cccc(Cl)c2)CC1,·,-2.5%,·,·,·,·
CC(C)CCOCC(=O)Oc1ccccc1C(=O)O,-2.3%,28.2µM*,5.1,-0.5%,0.2%,-2.7%
CCC(C(=O)OCC(=O)Nc1cc(Cl)ccc1Cl)c1ccccc1 (configuration not stated),-0.1%,25.1µM*,2.4,13.2%,-1.1%,2.4%
CCc1ccc(C(=O)N/N=C/c2cccc3ccccc23)nc1,-4.6%,-1.7%,-6.3,-0.4%,-0.4%,31.6µM*
CCOC(=O)c1[nH]c2ccc(OC)cc2c1NC(=O)NC(C)C,-4.1%,17.8µM*,-7.6,-0.7%,-1.1%,-1.1%
CC(C)CCC(C(=O)O)C(C)CC(=O)NC1CCCCC1 (configuration not stated),·,0.1%,1.8,2.1%,-0.3%,-10.1%
COc1ccc(CNC(=O)c2sc3nc[nH]c(=O)c3c2C)cc1,·,39.8µM*,·,·,·,·
O=C(CSc1cn(CCNC(=O)c2cccc(C(F)(F)F)c2)c2ccccc12)Nc1ccc2c(c1)OCCO2,·,-1.3%,·,·,·,·
CC(C)CCn1c(Oc2ccccc2F)nc2c1c(=O)n(C)c(=O)n2C,·,0.0%,·,2.6%,·,·
COc1cccc(OC)c1-c1nn2c(-c3n[nH]c4c3CCC4)nnc2s1,·,4.4%,-13.1,·,·,·
C[C@H](NC(=O)OC(C)(C)C)c1nnc(SCc2ccc(Cl)cc2Cl)o1,·,0.4%,·,·,·,·
SMILES,uPA generation,ClpP mod,Giardia kill,Mito fusion yeast,B2AR arrestin,p53 reactivator
CCN(CC)c1nn2c(=O)c(C(=O)NCCc3ccccc3C)cnc2s1,·,3.98µM*,·,·,·,·
Cc1cccn2c(=O)c3cc(C(=O)NCCN4CCOCC4)c(=N)n(CCCN4CCOCC4)c3nc12,-0.5%,·,2.2,4.1%,0.6%,-2.6%
CSc1[nH]c(=O)c(C(=O)O)cc1C#N,4.7%,39.8µM*,-4.3,-3.1%,0.1%,-7.2%
Cc1sc2c(c1C)c(=O)n(-c1cccc(C(F)(F)F)c1)c(=O)n2Cc1ccccc1C#N,·,1.2%,·,·,·,·
COc1ccc(-c2ccnc3c(C#N)cnn23)cc1,3.6%,·,15.5,-3.0%,-0.3%,2.6%
COc1ccc2cc(C(c3nnnn3C(C)(C)C)N3CCSCC3)c(=O)[nH]c2c1 (configuration not stated),-4.4%,-6.5%,4.2,2.2%,-0.1%,-10.6%
Fc1ccc(-n2cc(CNCCc3cccnc3)c(-c3ccccc3Cl)n2)cc1,-2.8%,28.2µM*,-13.8,?,-0.1%,-2.4%
Cc1ccsc1C(=O)N1CCc2ccccc2C1,-12.3%,-1.9%,13.7,-0.9%,0.1%,17.6%
O=C(Nc1ccccc1O)c1ccc(NS(=O)(=O)c2cccc3cccnc23)cc1,7.08µM*,0.2%,-1.7,9.0%,0.7%,?
CCN(CC)CCCN(Cc1cc2cc3c(cc2[nH]c1=O)OCCO3)C(=O)Nc1ccccc1,-3.5%,20µM*,-10.9,-3.7%,-0.8%,1.1%
Cc1ccc(Cn2c(N)c(S(=O)(=O)c3cccs3)c3nc4ccccc4nc32)cc1,2.8%,3.16µM*,-10.1,-3.5%,0.1%,-13.7%
COc1cc2c(cc1NC(=O)CSc1nc3cc(Cl)ccc3s1)oc1ccccc12,-1.0%,5.62µM*,-8.4,1.3%,-1.2%,3.2%
COc1ccccc1C(c1nnnn1CC1CCCO1)N1CCC(C(N)=O)CC1 (configuration not stated),-9.6%,-0.7%,-4.8,-0.2%,-0.3%,-12.5%
c1ccc(-c2cc3c(N4CCOCC4)ncnc3s2)cc1,4.6%,28.2µM*,8.1,-2.3%,0.3%,-5.3%
O=C(Nc1ccccc1C(=O)O)c1ncn[nH]1,1.9%,28.2µM*,-3.3,-1.9%,-0.8%,9.2%
Cc1c(C#N)c(O)[nH]c(=O)c1N=Nc1ccc(Br)cc1C(=O)O,0.9%,·,-11.4,-0.3%,3.7%,0.4%
c1ccc2c(c1)Cn1c-2nc2ccccc21,-8.2%,25.1µM*,-18.1,-9.8%,-0.2%,?
CCOc1ccc(-c2cc(C)n3nc(C(N)=O)cc3n2)cc1,5.7%,15.8µM*,-12.8,-1.6%,0.1%,-3.4%
COc1cccc(-c2ccc(-c3noc(-c4ccccc4F)n3)c(OC)n2)c1,·,14.1µM*,16.9,5.0%,-2.3%,2.7%
COc1ccc(OC)c(NC(=O)C(C)n2nc(C)c3c(C)n(-c4ccccc4)nc3c2=O)c1 (configuration not stated),·,1.9%,·,·,·,·
Cc1cc(C)n2nc3nc4c(cc3c2n1)CCCC4,-4.7%,12.6µM*,14.8,-1.5%,-0.7%,?
O=C1CC(C(=O)Nc2ccc(Cl)cc2[N+](=O)[O-])C2(CCCCC2)O1 (configuration not stated),0.8%,28.2µM*,-17.0,14.1%,-0.4%,-16.1%
COc1ccc(Oc2coc3c(CN(C)C)c(O)ccc3c2=O)cc1,-2.4%,28.2µM*,9.4,2.6%,0.3%,-5.8%
O/N=C/c1ccc(OCc2ccccc2)c(Cl)c1,-2.7%,5.3%,-18.5,22.4µM*,-1.7%,?
O=C(NCCc1c[nH]c2ccccc12)c1ccc2[nH]c(=O)c(=O)[nH]c2c1,2.3%,0.3%,-1.9,7.4%,0.4%,-4.7%
CCOC(=O)c1cccc(Nc2ccc3cc(S(=O)(=O)N4CCCCC4)ccc3n2)c1,·,5.6%,·,·,·,·
Oc1oc(-c2ccccc2)nc1C=Nc1ccccc1,-11.2%,-1.0%,5.5,-5.0%,0.8%,7.5%
FC(F)(F)c1cc(-c2ccc3c(c2)OCO3)nc(NCc2ccco2)n1,-6.7%,25.1µM*,6.5,0.4%,-0.3%,21.8%
Brc1cccc[n+]1Cc1ccc(C[n+]2ccccc2Br)cc1,·,-2.8%,·,·,·,·
O=C(CSc1nc2ccccc2c(=O)[nH]1)N1CCN(S(=O)(=O)c2ccccc2)CC1,·,-2.4%,13.8,-0.7%,0.0%,2.1%
